Among the test systems are SK-MEL-2 melanoma; EKVX NSCLC; SN12C renal; TK-10 renal; ACHN renal; A498 renal; CCRF-CEM leukemia; MOLT-4 leukemia; SR leukemia; UO-31 renal.
Holding throughout (experiment): NCI-60 one-dose screen, 48 h (100 = growth as untreated, 0 = no growth, -100 = all killed)
Holding throughout (conditions): 10 µM unless noted

The panel holds about 83,000 compounds, 20% with a hit somewhere; the sample as a whole holds those more often.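 48-hour exposure, single concentration, 96-well plates; percent growth endpoint where 0 means no net growth. Active: below 10.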 A number with no mark means an inactive call. Active and inactive are the calls of the source.

As for `O=C(Nc1nccs1)c1noc2ccccc12`, the growth in the test with SK-MEL-2 melanoma is 109%; in the test with EKVX NSCLC, 88.6%; with SN12C renal, 97.1%; in the test on TK-10 renal, 133%; with ACHN renal, 96.9%; in the test with A498 renal, 101%. Moreover, the growth with CCRF-CEM leukemia was 85.7%; with MOLT-4 leukemia, 96.8%; in the test with SR leukemia, 87%.

For the compound `Cc1cccc(NC(=O)c2sc3nc4c(cc3c2N)CN(Cc2ccccc2)CC4)c1C`, the growth in the test on SK-MEL-2 melanoma is 30.3%; in the test with EKVX NSCLC it was 44.1%; in the test with SN12C renal, 43.6%; in the test on TK-10 renal, 59%; in the test with ACHN renal, 52.9%; with A498 renal, -0.165% (active). For the same compound, the growth was 13.9% with CCRF-CEM leukemia and 22.5% in the test on MOLT-4 leukemia.

For `N#CC(C#N)=C1NC(c2ccccc2)=C(c2ccccc2)C(c2ccccc2Cl)=C1C#N`, the growth in the test with SK-MEL-2 melanoma is 94.8%; with EKVX NSCLC, 97.6%; in the test on SN12C renal, 111%; in the test on TK-10 renal, 80.7%; in the test with ACHN renal, 110%; in the test with A498 renal, 113%. Also, the figures for the growth with CCRF-CEM leukemia, in the test with MOLT-4 leukemia and in the test on SR leukemia were 96.2%, 81.5% and 109%, respectively.

`[2H]c1nc(Nc2ncc3cc(C(=O)N(C)C)n(C4CCCC4)c3n2)c([2H])c([2H])c1N1C([2H])([2H])C([2H])([2H])NC([2H])([2H])C1([2H])[2H]`: the growth in the test with SK-MEL-2 melanoma is 83.9%; with EKVX NSCLC, 64.4%; in the test on UO-31 renal, 52.5%; in the test on TK-10 renal, 37%; in the test on ACHN renal, 47.1%; in the test on A498 renal, 76.8%. The growth in the test with CCRF-CEM leukemia was 38.5%; with MOLT-4 leukemia it was 5.14% (active).

For `COc1ccc(C2=NN(c3ccc(S(N)(=O)=O)cc3)C(c3ccc(Cl)cc3)C2)c(O)c1` (stereo unspecified), the growth in the test on SK-MEL-2 melanoma is 87.9%; in the test with EKVX NSCLC, 56%; in the test on SN12C renal, 73%; with TK-10 renal it was 53.7%; in the test on ACHN renal, 65%; in the test on CCRF-CEM leukemia, 26.8%. The growth was 32.5% with MOLT-4 leukemia and 16.1% in the test with SR leukemia.

Take `COc1cc(/C=C/C(=O)c2cccs2)ccc1OCc1ccc(Cl)nc1`: the growth in the test with SK-MEL-2 melanoma was 96.7%; with EKVX NSCLC, 94.8%; in the test with SN12C renal, 81.1%; with TK-10 renal, 111%; in the test with ACHN renal it was 102%; in the test on A498 renal, 100%. Also, the figures for the growth with CCRF-CEM leukemia, in the test with MOLT-4 leukemia and in the test with SR leukemia were 61.9%, 86.6% and 20.5%, respectively.

With `C#Cc1cccc(Nc2ncnc3ccc(NC(=O)c4ccccc4)cc23)c1`, the growth with SK-MEL-2 melanoma is 85.3%; in the test with EKVX NSCLC, 52.3%; in the test with SN12C renal, 76.6%; with TK-10 renal, 26.1%; in the test on ACHN renal, 39.6%; in the test with A498 renal, 65.4%. Besides, the values for the growth in the test on CCRF-CEM leukemia, with MOLT-4 leukemia and with SR leukemia were 89.7%, 59.5% and 61.8%, respectively.

For `CC(C)(C#N)c1cc(F)cc(C(=O)Nc2cc(Nc3ncccc3-c3ncnc4nc[nH]c34)ccc2F)c1`, the growth in the test with SK-MEL-2 melanoma is -12.8% (active); with EKVX NSCLC, 59.5%; in the test with SN12C renal, 56.7%; in the test with TK-10 renal it was 49%; in the test with ACHN renal it was 38.5%; in the test on A498 renal, -4.87% (active). Further, the growth in the test with CCRF-CEM leukemia was 38.9%; in the test with MOLT-4 leukemia it was 29.2%; with SR leukemia, 35.5%.

`Cc1cc(O)cc(O)c1N=NC1=NCCS1`: the growth was 98.3% with SK-MEL-2 melanoma; 96.5% with EKVX NSCLC; 89.9% in the test on UO-31 renal; 135% with TK-10 renal; 97.3% with ACHN renal; -6.58% (active) in the test on A498 renal. Further, the growth with CCRF-CEM leukemia is 101%; in the test on MOLT-4 leukemia it was 94.1%; with SR leukemia, 97.1%.

Take `CN1CC=C(c2cc(NC(=O)Nc3ccc(Oc4ccnc(NC(=O)C5CC5)c4)c(F)c3)cc(C(F)(F)F)c2)CC1`: the growth in the test with SK-MEL-2 melanoma was -42.8% (active); with EKVX NSCLC it was -19.9% (active); in the test on UO-31 renal, -1.84% (active); with TK-10 renal, -2.39% (active); with ACHN renal, -1.41% (active); in the test with A498 renal it was -27.9% (active). Also, the figures for the growth in the test with CCRF-CEM leukemia, in the test with MOLT-4 leukemia and in the test with SR leukemia were 1.49% (active), -4.01% (active) and -18.3% (active), respectively.

Regarding `COCCc1n(Cc2ccc3ccccc3c2)c2ccccc2[n+]1Cc1ccc2ccccc2c1`, the growth with SK-MEL-2 melanoma was -61.6% (active); in the test with EKVX NSCLC, 4.7% (active); with TK-10 renal, -80.9% (active); with ACHN renal, 20.3%; in the test on A498 renal, -19.1% (active); in the test with CCRF-CEM leukemia, -9.95% (active). Moreover, the growth in the test with MOLT-4 leukemia was -43.4% (active); with SR leukemia it was -57% (active).

As for `COc1ccc(C2CC(c3ccc(OC)cc3O)=NN2c2ccc(S(N)(=O)=O)cc2)cc1` (stereo unspecified), the growth with SK-MEL-2 melanoma was 58.7%; in the test on EKVX NSCLC, 20.9%; in the test on UO-31 renal it was 27.6%; with TK-10 renal it was 43.9%; in the test on ACHN renal it was 29.1%; in the test on A498 renal it was 71.2%. Also, the figures for the growth with CCRF-CEM leukemia, in the test with MOLT-4 leukemia and with SR leukemia were 13.5%, 4.82% (active) and 8.1% (active), respectively.

Regarding `O=C(O)c1cc(N=Nc2ccc(-c3ccc(N=Nc4c(S(=O)(=O)O)cc5ccc(Nc6ccccc6)cc5c4O)cc3)cc2)ccc1O`, the growth was 93.8% in the test on SK-MEL-2 melanoma; 101% in the test with EKVX NSCLC; 81.3% in the test on UO-31 renal; 106% in the test on TK-10 renal; 102% in the test on ACHN renal; 99.4% in the test on A498 renal. The growth in the test on CCRF-CEM leukemia was 101%; in the test on MOLT-4 leukemia, 97.9%; in the test with SR leukemia, 105%.

As to `N#Cc1c(-c2ccc(F)cc2)nc(N=Nc2c(O)[nH]c3ccc(Cl)cc23)nc1N1CCOCC1`, the growth in the test on SK-MEL-2 melanoma was 64%; in the test on EKVX NSCLC, 72.5%; in the test with UO-31 renal, 6.44% (active); with TK-10 renal, 11.6%; in the test on ACHN renal, 14.6%; with A498 renal it was 51.2%. Further, the growth is 58.7% in the test with CCRF-CEM leukemia, 48.5% in the test on MOLT-4 leukemia and 47% in the test with SR leukemia.

Consider `C/C(=C\c1cnc(C)s1)[C@@H]1C[C@@H]2O[C@@H]2CCC[C@H](C)[C@H](O)[C@@H](C)C(=O)C(C)(C)[C@@H](O)CC(=O)O1`, for which the growth with SK-MEL-2 melanoma is 27.5%; with EKVX NSCLC, 44.4%; with UO-31 renal, 36.4%; in the test on TK-10 renal, 44.8%; in the test on ACHN renal, 52.8%; with A498 renal, 4.95% (active). In addition, the growth was 30.7% in the test on CCRF-CEM leukemia, 31.7% in the test on MOLT-4 leukemia and 30% in the test with SR leukemia.

On to `Cc1nccc2c3ccc(OCc4cn(-c5ccccc5)nn4)cc3n(CCCc3ccccc3)c12`, for which the growth in the test with SK-MEL-2 melanoma is 91.7%; with EKVX NSCLC, 69.9%; in the test on UO-31 renal, 54.6%; in the test with TK-10 renal it was 71.6%; in the test on ACHN renal, 72%; with A498 renal it was 53.8%. Also, the growth is 77.4% with CCRF-CEM leukemia, 35.3% with MOLT-4 leukemia and 33.5% in the test on SR leukemia.

As to `COC(=O)c1cc2c3c(cc(O)c2[nH]1)N(C(=O)C1Cc2cc(OC)c(OC)c(OC)c2N1)CC3CCl` (stereo unspecified), the growth in the test with SK-MEL-2 melanoma is -43% (active); in the test on EKVX NSCLC, -31.5% (active); with UO-31 renal, -97.8% (active); with TK-10 renal, -89.5% (active); in the test on ACHN renal, -56.1% (active); in the test with A498 renal, -42.8% (active). Also, the values for the growth with CCRF-CEM leukemia, with MOLT-4 leukemia and in the test on SR leukemia were 5.91% (active), -11.7% (active) and 8.12% (active), respectively.

For the compound `COc1ccc(/C=C(/C(=O)N2CCCC2)c2cc(OC)c(OC)c(OC)c2)cc1`, the growth was 64.3% in the test with SK-MEL-2 melanoma; 73.1% with EKVX NSCLC; 44.5% in the test on UO-31 renal; 71.3% in the test with TK-10 renal; 54.5% with ACHN renal; 13.4% with A498 renal. Besides, the growth in the test on CCRF-CEM leukemia was 14%; in the test on MOLT-4 leukemia, 32.6%; in the test with SR leukemia it was 19.7%.

Regarding `O=C1c2ccccc2C(=O)c2c1oc1c2c(=O)[nH]c2ccc(Cl)cc21`, the growth was 31.8% in the test with SK-MEL-2 melanoma; 15.2% with EKVX NSCLC; -54.9% (active) in the test with UO-31 renal; -42.1% (active) in the test with TK-10 renal; -14.2% (active) in the test with ACHN renal; 29% with CCRF-CEM leukemia. For the same compound, the growth is 18.4% with MOLT-4 leukemia and 33.7% in the test on SR leukemia.

As for `C=C(C)[C@@H]1CC[C@]2(C(=O)n3ccnc3)CC[C@]3(C)[C@H](CC[C@@H]4[C@@]5(C)CCCNC(C)(C)[C@@H]5CC[C@]43C)[C@@H]12`, the growth in the test on SK-MEL-2 melanoma was 53.5%; in the test with EKVX NSCLC, 61.9%; in the test on UO-31 renal, 43.8%; in the test with TK-10 renal, 70.5%; in the test with ACHN renal, 46.6%; in the test on A498 renal, 84%. The growth in the test with CCRF-CEM leukemia was 0.353% (active); in the test with MOLT-4 leukemia, -15.9% (active); with SR leukemia it was -33% (active).

As for `COC(=O)c1oc2c(C(=O)/C=C/c3ccc(OC)cc3)c(OCCCN3CCCCC3)ccc2c1C`, the growth with SK-MEL-2 melanoma is 53.5%; in the test on EKVX NSCLC, 28%; in the test with UO-31 renal it was 12.2%; in the test on TK-10 renal, 35.2%; with ACHN renal, 28%; in the test with A498 renal, 83.6%. Besides, the growth with CCRF-CEM leukemia was -46.2% (active); in the test on MOLT-4 leukemia, -31.4% (active); in the test with SR leukemia, -31% (active).

As for `O=c1[nH]nc(-c2ccccc2)c2sc(NC(=S)Nc3ccc(Cl)cc3)nc12`, the growth with SK-MEL-2 melanoma was 85.5%; in the test on EKVX NSCLC it was 83%; with UO-31 renal, 84.4%; with TK-10 renal, 96.5%; in the test on ACHN renal, 102%; in the test on A498 renal, 86%. For the same compound, the growth in the test with CCRF-CEM leukemia is 99.2%; in the test on MOLT-4 leukemia, 79.6%; with SR leukemia it was 91.7%.

Turning to `CC(=O)OCC1OC(OC2C(COC(C)=O)OC(OCCC[S-])C(OC(C)=O)C2OC(C)=O)C(OC(C)=O)C(OC(C)=O)C1OC(C)=O.[Au+].c1ccc(CN2[CH-]N(Cc3ccccc3)C(c3ccccc3)=C2c2ccccc2)cc1` (stereo unspecified), the growth in the test on SK-MEL-2 melanoma is 13.4%; with EKVX NSCLC, 28.1%; with UO-31 renal it was 9.47% (active); in the test with TK-10 renal it was 38.5%; in the test with ACHN renal, 15.1%; with CCRF-CEM leukemia it was 11.5%. Besides, the growth is 15.3% with MOLT-4 leukemia and 11% in the test with SR leukemia.

The values are drawn from PubChem BioAssay (NCI).
